Compound activity deposited in PubChem by National Center for Advancing Translational Sciences (NCATS).
GCN5L2 inh: qHTS Assay for Inhibitors of GCN5L2. GCN5L2 HAT assay, ThioGlo1 CoA-SH fluorescence. Potency, µM (top dose mostly 58.9 µM), for inactives: at the highest dose activity change, negative = inhibition, actives largely listed as inhibitors. 0.21% of 390,000 active; also: potency is read from the fitted curve at half-maximal effect
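Titration-based screen in which CoA formation is detected via maleimide probe ThioGlo1 (50uM) turning fluorescent on thiol reaction; substrates H3(1-25) 75uM and acetyl-CoA 70uM, GCN5L2 20nM, 20 min incubation at room temperature.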
TrxR1 substrate: qHTS Assay for Substrates of Mammalian Selenoprotein Thioredoxin Reductase 1 (TrxR1): qHTS. Potency, µM (highest dose often 114 µM), without a hit: top-dose activity change, negative = substrate turnover. 0.01% of 390,000 active. purified TrxR1 substrate turnover, NADPH consumption readout; also: potency is read from the fitted curve at half-maximal effect; nearly all actives have a fitted effect of over 50% in size
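Rat TrxR1, dispensed at 90 nM, was prereduced with 400 uM NADPH (final) for 5 min at ~22 deg C, then incubated with compound 15 min before 400 uM selenite. A first-read NADPH fluorescence drop versus no-compound background flagged substrates.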
GALK inhibitor: qHTS Assay for Inhibitors of Human Galactokinase (GALK) | P51570 | Purified GALK, Kinase-Glo residual ATP luminescence | Potency, µM (top dose mostly 57.5 µM), for the others: at the top dose activity change, negative = inhibition, most hits filed as inhibitors | 0.007% of 270,000 active; also: potency is read from the fitted curve at half-maximal effect
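GALK at 5 nM final was combined with compound, 35 uM ATP and 100 uM galactose in HEPES pH8.0 with MgCl2 and DTT. The reaction ran one hour at room temperature before luminescent ATP detection.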
Giardia killer: Small Molecules that selectively kill Giardia lamblia: qHTS. Giardia lamblia trophozoite viability. activity change, % at 7.66 µM, hits read low. 0.15% of 340,000 active. AID 540267, 2011; in the data active = activity change below about -80%; inconclusive = between about -30% and that limit;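 also: parasites exposed to compound for two days anaerobically before the ATP read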
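Luminescent ATP signal served as the viability read-out, measured 15-30 min after adding ATP detection reagent to trophozoites that had been incubated with compounds for 48 hrs at 37 deg C anaerobically at 100 cells/well.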
TrxR1 inh: qHTS Assay for Inhibitors of Mammalian Selenoprotein Thioredoxin Reductase 1 (TrxR1): qHTS. Thioredoxin reductase 1, cytoplasmic (Rattus norvegicus), O89049. recombinant rTrxR1, NADPH fluorescence consumption, selenite substrate. Potency, µM (titrated, usually from 114 µM), inactives show top-dose activity change, negative = inhibition, most hits filed as inhibitors. AID 588453, 2011. 1% of 390,000 active; also: potency is read from the fitted curve at half-maximal effect; nearly all actives have a fitted effect of over 65% in size
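Rat TrxR1 (90 nM in the dispensed reagent) was pre-reduced with 400 uM NADPH for 5 min at room temperature, then incubated with compound for 15 min. After 400 uM selenite was added, NADPH fluorescence (Ex 340/Em 450 nm) was followed for 8 min.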
Pin1 inh: qHTS Assay to Find Inhibitors of Pin1; Peptidyl-prolyl cis-trans isomerase NIMA-interacting 1 (Homo sapiens), Q13526; AID 504891, 2011; Potency, µM (top dose mostly 115 µM), inactives show at the highest dose activity, negative = inhibition, actives largely listed as inhibitors; 0.009% of 390,000 active; Pin1 FP peptide displacement, HiFluor488, 10 min; active = well fitted inhibition curve with a large enough effect in the polarisation, with a control signal flat, not every such curve was filed as active; inconclusive = small, poorly fitted or top-dose-only effect, or effect the other way, or a change in a side signal; inactive = no such curve, though single readings can be large or run the other way; the % refers to the polarisation; also: potency is read from the fitted curve at half-maximal effect
Target sequence (Q13526 whole entry, looked up): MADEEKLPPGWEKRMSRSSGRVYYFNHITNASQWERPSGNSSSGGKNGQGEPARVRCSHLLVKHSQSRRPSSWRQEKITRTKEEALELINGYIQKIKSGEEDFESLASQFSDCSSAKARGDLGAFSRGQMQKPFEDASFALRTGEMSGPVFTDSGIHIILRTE
* hit, by the source's call; [ ] = another dose, or the depositor's remark. Sampled rows, rich in hits. Any-hit rate of the full collection: about 1.3%. Unless noted, calls follow the shape of the dose curve; as a rule, active = well fitted curve in the direction sought with a large enough effect; inconclusive = small, poorly fitted or top-dose-only effect, or another doubt; inactive = no such curve, though single readings can be large; an effect the other way counts as inactive or inconclusive. % is scaled to controls: 0 for no effect and ±100 for the full control effect.

What do the screens show for `CC(=O)c1cccc(OCc2cc(C(=O)N(C)CCc3ccccn3)no2)c1`?
GCN5L2 inh: 1%; TrxR1 substrate: -2%; GALK inhibitor: -2%; Giardia killer: 29; TrxR1 inh: -28%; Pin1 inh: -3%

What do the screens show for `O=C(CCl)Nc1cccc(S(=O)(=O)NC2=NCCCCC2)c1`?
GCN5L2 inh: -4%; TrxR1 substrate: -5%; Giardia killer: -18; TrxR1 inh: 18µM*; Pin1 inh: 1%

Results for CCCNC(=O)COC(=O)c1ccccc1C(=O)c1ccc(Cl)c([N+](=O)[O-])c1 ?
GCN5L2 inh: -5%; TrxR1 substrate: 4%; GALK inhibitor: 3%; Giardia killer: -2; TrxR1 inh: 50µM*; Pin1 inh: inconclusive

Results for O=C(O)CC1CCS(=O)(=O)C1 (stereo not given) ?
GCN5L2 inh: 1%; TrxR1 substrate: -11%; GALK inhibitor: 5%; Giardia killer: -14; TrxR1 inh: -11%; Pin1 inh: 1%

How did O=C(CCN1C(=O)/C(=C/c2ccco2)SC1=S)Nc1ccc(C(=O)O)c(O)c1 do in these assays?
GCN5L2 inh: -12%; TrxR1 substrate: -9%; GALK inhibitor: -3%; Giardia killer: 11; TrxR1 inh: 45µM*; Pin1 inh: inconclusive

Results for C=CCNc1nnc(SC2CC(=O)N(c3ccc(OCCC)cc3)C2=O)s1 (stereo not given) ?
GCN5L2 inh: -12%; TrxR1 substrate: -7%; GALK inhibitor: 1%; Giardia killer: 5; TrxR1 inh: 7.1µM*; Pin1 inh: 8%

How did CCn1c(=S)[nH]c2cc(Cl)ccc21 do in these assays?
GCN5L2 inh: 0%; TrxR1 substrate: 0%; Giardia killer: -10; TrxR1 inh: 11%; Pin1 inh: -3%

Results for O=C1NC(=O)/C(=C/c2ccc(N3CCOCC3)o2)N1 ?
GCN5L2 inh: -18%; TrxR1 substrate: 5%[57.1 µM]; GALK inhibitor: 4%; Giardia killer: -9; TrxR1 inh: inconclusive; Pin1 inh: inconclusive

Results for CCCSc1oc(-c2cccs2)nc1S(=O)(=O)c1ccc(C)cc1 ?
GCN5L2 inh: 1%; TrxR1 substrate: 18%; TrxR1 inh: 14%; Pin1 inh: 26%

Results for O=C(/C=C/c1ccco1)NC(=S)Nc1cccc(C(=O)O)c1 ?
GCN5L2 inh: -1%; TrxR1 substrate: -2%; GALK inhibitor: -6%; Giardia killer: -20; TrxR1 inh: 40µM*; Pin1 inh: inconclusive

Results for Cc1c(-c2ccccc2)c(=O)oc2c(CN3CCCC3)c(O)ccc12 ?
GCN5L2 inh: 35µM*; TrxR1 substrate: 490%[57.1 µM]; TrxR1 inh: 12%[57.1 µM]; Pin1 inh: 5%

How did Oc1ccc(N=Nc2ccccc2)o1 do in these assays?
GCN5L2 inh: -5%; TrxR1 substrate: -11%; Giardia killer: 16; TrxR1 inh: 32µM*; Pin1 inh: 4%

What do the screens show for `Cc1cc2c(s1)c1cnn(Cc3cc(F)cc(F)c3F)c(=O)c1n2C`?
Pin1 inh: 0%

Results for NS(=O)(=O)c1ccc(Nc2ncccc2[N+](=O)[O-])cc1 ?
GCN5L2 inh: -4%; TrxR1 substrate: -4%; GALK inhibitor: 0%; Giardia killer: -91*; TrxR1 inh: -3%; Pin1 inh: -10%

Results for C=CC(=O)N1C/C(=C/c2ccccc2)C(=O)/C(=C\c2ccccc2)C1 ?
TrxR1 substrate: 3%[11.4 µM]; Giardia killer: 26; TrxR1 inh: 4µM*; Pin1 inh: 7%
